# Compound activity from PubChem.
# An excerpt weighted towards active compounds, which were near 1.3% of everything screened.
# MEP2 TOR yeast = modulators of MEP2-GFP levels in yeast, primary screen, S. cerevisiae, multiplex flow cytometry, MLPCN library. AID 2016, 2009. GFP response vs DMSO, % at 10 µM. hit rate 0.51% among 330,000. S. cerevisiae MEP2-GFP strain, 3 h; 100% = DMSO control level;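 active = GFP response versus DMSO above a set limit, roughly screen mean plus 3 SD, cut at about 180% in these data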;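 note: median GFP fluorescence of the barcode-gated MEP2-GFP cells per well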
# LAP4 TOR yeast = modulators of LAP4-GFP expression in yeast, primary screen, S. cerevisiae, multiplex flow cytometry, MLPCN library; 3 h; median GFP as percent of DMSO wells; GFP response vs DMSO, % at 10 µM; hit rate 0.34% among 320,000; AID 2023, 2009;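 active = GFP response vs DMSO above a set limit, about the screen mean plus 3 SD, cut at about 150% in these data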
# CIT2 TOR yeast = modulators of CIT2-GFP expression in yeast, primary screen, S. cerevisiae, GFP fusion, multiplex flow cytometry, MLPCN library; S. cerevisiae CIT2-GFP strain, 3 h; 100 means same as DMSO wells; hit rate 0.065% among 320,000; GFP response vs DMSO, % at 10 µM;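 active = GFP response relative to DMSO above a set limit, near the screen mean plus 3 SD, cut at about 150% in these data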;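 note: ratio of well median GFP fluorescence to mean of DMSO wells on the plate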
# RPL19A TOR yeast = RPL19A-GFP expression modulators in yeast, primary screen, cell-based, S. cerevisiae, multiplex flow cytometry, MLPCN | S. cerevisiae RPL19A-GFP strain, 3 h; hits give low values | hit rate 0.3% among 330,000 | percent response vs DMSO, % at 10 µM;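 active = percent response vs DMSO below 50%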;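 note: median channel GFP fluorescence of the barcoded RPL19A-GFP strain; ratio of sample median GFP to plate DMSO average so 100% = DMSO; lower means less RPL19A-GFP as with rapamycin TOR inhibition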
# AGP1-GFP MLPCN = modulators of AGP1-GFP expression in yeast TOR pathway, primary screen, cell-based, multiplex flow cytometry, S. cerevisiae, MLPCN library; GFP response vs DMSO, % at 10 µM; AID 2066, 2009; 3 h; GFP as percent of DMSO wells; hit rate 0.02% among 320,000;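 active = GFP response relative to DMSO above a set limit, near screen average plus 3 SD, cut at about 150% in these data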;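 note: median GFP channel fluorescence of the gated AGP1 strain per well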
# Efflux pump inh = inhibitors of Candida efflux pumps in yeast, primary screen, S. cerevisiae, Nile Red, multiplex | S. cerevisiae Candida pump triplex | inhibition, % at 10 µM | hit rate 0.44% among 330,000 | AID 485275, 2010;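 active = plate passing quality check with inhibition over a set limit, or well fluorescence over plate mean plus 4 SD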;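 note: Nile Red retained in pooled yeast measured as flow cytometry median fluorescence; 0% = buffer negative control and 100% = Enniatin B positive control; higher means more Nile Red kept so more efflux inhibition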
# LAP4 cherry2 = LAP4-GFP expression modulators in yeast, confirmation, cell-based, second cherry pick, flow cytometry; shares compounds with LAP4 TOR yeast; S. cerevisiae LAP4-GFP strain, 3 h; GFP response vs DMSO, % at 10 µM; hit rate 20% among 590; AID 2621, 2010;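 active = GFP signal as percent of the solvent control above about 150%, meaning raised reporter expression, limit read from the data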;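 note: ratio of well median GFP fluorescence to plate DMSO mean so 100% = DMSO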
# MEP2-GFP pick2 = modulators of MEP2-GFP levels in yeast, confirmation, S. cerevisiae, flow cytometry GFP, second cherry picks; shares compounds with LAP4 TOR yeast; S. cerevisiae MEP2-GFP strain, 3 h; GFP response vs DMSO, % at 10 µM; hit rate 10% among 590;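 active = GFP signal above 150% of the solvent control wells, that is a rise of more than half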;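 note: median channel GFP fluorescence of all gated yeast cells per well; ratio of median GFP to plate DMSO average so 100% = DMSO level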
# RPL19A-GFP pick2 = RPL19A-GFP modulators in TOR pathway yeast, confirmation, cell-based, S. cerevisiae, flow cytometry, second cherry pick | shares compounds with LAP4 TOR yeast | S. cerevisiae RPL19A-GFP strain, 3 h; hits give low values; 100% means same as DMSO wells | GFP response vs DMSO, % at 10 µM | hit rate 3% among 590;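 active = under 65% GFP response relative to DMSO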;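 note: median GFP channel fluorescence per well over the all cells gate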
# CIT2-GFP pick2 = modulators of CIT2-GFP expression in yeast, confirmation, flow cytometry, second cherry pick, single plex. shares compounds with LAP4 TOR yeast. S. cerevisiae CIT2-GFP strain, 3 h; DMSO control wells read 100%. GFP response vs DMSO, % at 10 µM. hit rate 8% among 590;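 active = GFP response vs DMSO above about 150%, limit read from the data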;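 note: median green fluorescence per well over all gated yeast cells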
# AGP1 GFP CP2 = AGP1-GFP expression modulators, hit retest, confirmation, cell-based, flow cytometry, S. cerevisiae, cherry pick set 2. shares compounds with LAP4 TOR yeast. S. cerevisiae AGP1-GFP strain, 3 h. percent response vs DMSO, % at 10 µM. 590 tested, under 10 active. AID 2643, 2010;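 active = over 150 percent of DMSO response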;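 note: median GFP channel fluorescence over all cells without mother daughter split; sample median GFP divided by mean DMSO control so 100% equals DMSO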
# Yeast autofluor = compound autofluorescence in yeast s288c, dose response, artefact control for yeast TOR pathway GFP screen, s288c strain; shares compounds with LAP4 TOR yeast; fluorescence change (kMESF span) at 33 µM; AID 2757, 2010; 610 tested, under 10 active; S. cerevisiae s288c, 520 nm autofluorescence, flow cytometry, 3 h; hits give high values; zero means same as solvent-only cells;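 active = fluorescence span over the dose series, or activity score, above about 33, limit read from the data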
# Yeast autofl DR = autofluorescence of compounds in yeast s288c, dose response, artefact control for yeast TOR pathway GFP screen, primary hits, KU SAR, s288c parental; shares compounds with LAP4 TOR yeast; S. cerevisiae s288c parental, compound autofluorescence, flow cytometry, 3 h; fluorescence change (span) at 33 µM; 110 tested, under 10 active; AID 488829, 2010;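 active = fluorescence change span, or the activity score built from it, above 25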
# TORC1 bypass = wild-type yeast growth inhibition sparing TORC1 bypass cells, mechanism study for yeast TOR pathway GFP screen, BY4741 wild type, TORC1 bypass strain; 120 tested, under 10 active; shares compounds with LAP4 TOR yeast; S. cerevisiae BY4741 spot growth rating, 48-72 h; hits give low values; growth rating (0-3) at 30 µM;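 active = growth rating at most 1 for wild type yeast while the TORC1 bypass strain still grows fully, rated 3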
# The depositor's hits bear a star; . = no result shown.
SMILES,MEP2 TOR yeast,LAP4 TOR yeast,CIT2 TOR yeast,RPL19A TOR yeast,AGP1-GFP MLPCN,Efflux pump inh,Yeast autofluor,others
COc1ccc(CCNC2=C(Cl)C(=O)N(CCc3ccc(OC)c(OC)c3)C2=O)cc1OC,96,89,88,93,95,0,0.1,
Cc1csc2c(=O)sc(NC(=O)c3ccco3)nc12,101,97,102,100,98,0,.,
CC1CCN(C(=O)CCc2nnc3ccc(NCCCN4CCCC4=O)nn23)CC1,103,108,113,104,126,0,.,
O=C(NCc1n[nH]c(=S)n1-c1cccc(C(F)(F)F)c1)c1ccc(S(=O)(=O)N2CCCC2)cc1,101,86,97,101,97,0,.,
Cc1ccc(NC(=O)c2cc(N3C(=O)C=CC3=O)ccc2Cl)cc1C,91,115,66,70,100,0,1.3,LAP4 cherry2=156*;MEP2-GFP pick2=168*;RPL19A-GFP pick2=78;CIT2-GFP pick2=106;AGP1 GFP CP2=88
CCOC(=O)Nc1ccc2c(c1)N(C(=O)CCN1CCN3CCCC3C1)c1ccccc1CC2 (stereo not given),103,103,93,101,102,0,.,
CCOC(=O)c1ccc(S(=O)(=O)N2CCN(C(=O)c3cc(=O)c4ccccc4o3)CC2)cc1,97,99,92,96,94,0,.,
CC(=O)N(C(C)=O)c1ncnc2c1c(-c1ccc(Cl)cc1)nn2C(C)(C)C,93,96,90,95,97,0,-0.2,LAP4 cherry2=96;MEP2-GFP pick2=100;RPL19A-GFP pick2=98;CIT2-GFP pick2=94;AGP1 GFP CP2=92
Cn1nc(CC(=O)Nc2ncc(Br)s2)c2ccccc2c1=O,158,92,99,64,26,0,.,LAP4 cherry2=96;MEP2-GFP pick2=103;RPL19A-GFP pick2=100;CIT2-GFP pick2=106;AGP1 GFP CP2=99
CCCCCCCCCCCCCCCC[n+]1cccc2ccccc21,54,40,26,12*,7,1.1*,0.91,LAP4 cherry2=154*;MEP2-GFP pick2=138;RPL19A-GFP pick2=81;CIT2-GFP pick2=100;AGP1 GFP CP2=95
CC(C)CNC(=O)c1cccc(NC(=O)C(C)C)c1,96,97,97,94,99,0,.,
C#CCOCCOCCOCCNc1nc(N2CCN(C(=O)CCCCCCCCCCNC(=O)[C@@H](CCC(=O)O)n3cc(CCCCCN)nn3)CC2)nc(N2CCN(C(=O)CCCCCCCCCCNC(=O)[C@H](CCCCN)n3cc(C[C@@H](C)CC)nn3)CC2)n1,94,198*,88,74,91,0,0.1,LAP4 cherry2=124;MEP2-GFP pick2=176*;RPL19A-GFP pick2=89;CIT2-GFP pick2=120;AGP1 GFP CP2=118
CCOP(=O)(OCC)C(Nc1cccc([N+](=O)[O-])c1)c1ccc(N(C)C)cc1 (stereo not given),103,103,86,86,77,0,.,
CN1CCN(NC(=O)Nc2ccc(Br)cc2Cl)CC1,94,73,82,116,87,0,.,
CC(C)(C)c1ccc(O)c(O)c1,92,106,86,96,96,0,.,
COc1ccccc1/C=C1/C(=O)N(c2ccccc2)N=C1C,95,91,99,104,82,0,.,
Cc1ccc([N+](=O)[O-])cc1S(=O)(=O)Nc1ccc(C(=O)NCc2ccccn2)cc1,99,104,96,97,95,0,.,
CN(CC(=O)Nc1cccc(F)c1)CC(=O)N(C)c1c(N)n(Cc2ccccc2)c(=O)[nH]c1=O,97,101,103,96,100,0,.,
CCOc1ccc(N/N=C(/C#N)C(N)=O)cc1,228*,210*,106,78,119,0,7,
Oc1ccc(-c2csc(-c3cccnc3)n2)cc1O,97,97,100,98,99,0,.,
COc1ccccc1CNC(=O)C1CC2Cn3c(nc4cc(C)c(C)cc43)C2N1C (stereo not given),87,128,92,91,87,0,.,
CC1=C(O)C(=O)OC1c1c(Cl)cccc1Cl (stereo not given),107,116,101,99,107,0,.,
O=C(NC1CC(=O)N(c2ccc(F)cc2)C1)C(=O)c1c[nH]c2ccccc12 (stereo not given),104,99,93,104,106,0,.,
CCN(CC)S(=O)(=O)c1ccc2c(c1)CC(C(=O)N1CCCC1)N2C(C)=O (stereo not given),101,99,105,101,104,0,.,
Cc1ccc(NC2=NC(c3ccc(O)cc3)n3c(nc(C)cc3=O)N2)cc1 (stereo not given),98,96,92,97,93,0,.,
COc1ccc(OC)c(S(=O)(=O)ON2C(=O)c3ccccc3C2=O)c1,87,182*,80,101,78,0,18,
CC(=O)Nc1ncnc2c1c(-c1ccc(Cl)cc1)nn2C(C)(C)C,88,146,55,64,85,0,-0.91,LAP4 cherry2=113;MEP2-GFP pick2=107;RPL19A-GFP pick2=59*;CIT2-GFP pick2=68;AGP1 GFP CP2=79;Yeast autofl DR=0.14;TORC1 bypass=3
